GLS inhibitor – inhibitors of human glutaminase (GLS). O94925. GLS enzymatic activity, qHTS titration. Potency, µM (doses to about 45.5 µM), for inactives: at the highest dose activity change, negative = inhibition, most hits filed as inhibitors. actives 0.21% (n = 410,000). AID 624170; also: % is scaled to controls: 0 for no effect and ±100 for the full control effect
Target sequence (O94925 whole entry, looked up): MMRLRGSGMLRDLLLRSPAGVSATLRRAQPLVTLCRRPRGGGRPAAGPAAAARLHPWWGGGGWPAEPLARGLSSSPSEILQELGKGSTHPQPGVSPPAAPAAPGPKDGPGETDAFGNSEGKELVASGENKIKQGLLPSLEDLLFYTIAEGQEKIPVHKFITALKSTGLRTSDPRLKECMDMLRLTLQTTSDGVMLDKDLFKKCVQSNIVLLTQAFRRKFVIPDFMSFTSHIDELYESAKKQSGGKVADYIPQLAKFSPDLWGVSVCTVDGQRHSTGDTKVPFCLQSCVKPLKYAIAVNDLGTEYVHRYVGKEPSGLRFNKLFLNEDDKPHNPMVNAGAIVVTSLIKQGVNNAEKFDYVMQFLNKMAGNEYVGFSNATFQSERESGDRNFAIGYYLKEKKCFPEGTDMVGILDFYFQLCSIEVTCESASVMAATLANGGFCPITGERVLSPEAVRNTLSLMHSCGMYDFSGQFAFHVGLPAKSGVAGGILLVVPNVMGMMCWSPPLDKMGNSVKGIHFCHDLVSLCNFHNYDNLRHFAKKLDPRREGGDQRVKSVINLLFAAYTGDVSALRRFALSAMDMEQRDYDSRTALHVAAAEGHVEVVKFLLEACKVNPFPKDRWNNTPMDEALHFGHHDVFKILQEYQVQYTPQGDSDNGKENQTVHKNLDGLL
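Read-out is an Amplex red fluorescence increase coupled through glutamate oxidase and HRP, measured before and after 30 min room-temperature incubation. hKGA is in 45 mM KH2PO4 (pH 8.2) with 0.02% Tween-20; glutamine added as 1mM solution.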
HP1b chromo inh – HP1-beta chromodomain-methylated histone interaction inhibition | actives 0.56% (n = 390,000) | AID 540317 | AlphaScreen HP1-beta / biotin-H3K9me3 peptide binding | Potency, µM (highest dose often 114 µM), for inactives: at the top dose activity change, negative = inhibition, hits mostly inhibitors | P83916; also: nearly all actives have a fitted effect of over 70% in size
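Compound inhibition of the preformed complex between 50 nM HP1-beta and 50 nM biotinylated H3K9me3 peptide was read by AlphaScreen. Buffer was PBS pH 7.4 with 0.01% Tween-20. Incubations ran 30 min at room temperature, with 10 ug/mL donor/acceptor beads.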
JMJD2A Tudor inh – blocks the human JMJD2A Tudor domain; actives 4.4% (n = 390,000); AlphaScreen JMJD2A-Tudor / H3K4me3 peptide binding; Potency, µM (titrated, usually from 114 µM), without a hit: top-dose activity change, negative = inhibition, most hits filed as inhibitors; O75164; AID 504339; also: % is scaled to controls: 0 for no effect and ±100 for the full control effect; nearly all actives have a fitted effect of over 50% in size
BAZ2B block – inhibitors of human BAZ2B bromodomain. AlphaScreen BAZ2B-H3K14Ac peptide displacement. Potency, µM (titrated, usually from 114 µM), inactives show at the top dose activity change, negative = inhibition, actives largely listed as inhibitors. actives 4.4% (n = 360,000). AID 504333; also: % is scaled to controls: 0 for no effect and ±100 for the full control effect; nearly all actives have a fitted effect of over 60% in size
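In this displacement format the biotinylated H3(5-23) peptide acetylated at Lys14 serves as ligand at 50 nM, with BAZ2B at 50 nM in PBS pH 7.4 containing 0.01% Tween-20. Donor and acceptor beads are 10 ug/mL final.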
G9a block – G9a (human) methyltransferase inhibition. Q96KQ7. G9a H3K9 monomethylation, AlphaScreen, 2 h. Potency, µM (highest dose often 102 µM), for the others: at the top dose activity, negative = inhibition, actives largely listed as inhibitors. actives 8.8% (n = 350,000). AID 504332; also: % is scaled to controls: 0 for no effect and ±100 for the full control effect; nearly all actives have a fitted effect of over 75% in size
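Signal arises when biotinylated H3K9 peptide, once monomethylated, bridges streptavidin donor and antibody-captured acceptor beads. Enzyme at 20 nM was preincubated 15 min with test compounds; peptide 500 nM and SAM 20 uM then reacted for 2 h.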
Starred values were filed as active, the others as inactive; ? = inconclusive; · = no result given; ! = a repeat was not active; [ ] = dose if it differs, or a comment. Hits are enriched below; roughly 10% of the tested compounds scored in any of these assays. Calls follow the shape of the dose curve; as a rule, active = well fitted curve in the direction sought with a large enough effect; inconclusive = small, poorly fitted or top-dose-only effect, or another doubt; inactive = no such curve, though single readings can be large; an effect the other way counts as inactive or inconclusive. Potency is read from the fitted curve at half-maximal effect.

SMILES	GLS inhibitor	HP1b chromo inh	JMJD2A Tudor inh	BAZ2B block	G9a block
Cc1cccc(-c2nc(CN3CCCC(C(=O)NCc4ccc(Cl)cc4)C3)c(C)o2)c1 (stereo not given)	-4%	-3%	?	?	-50%[59 µM]
O=S(=O)(NC1=NCCCCC1)c1ccc2sc(NS(=O)(=O)c3ccc4ccccc4c3)nc2c1	12%	15%	-24%	-28%	·
CSc1ccc(C2Nc3cccc4cccc(c34)N2)cc1	21%	18µM*	18µM*	50µM*	23%[0.501 µM]
COc1cccc(CNCc2cccnc2)c1OCc1ccccc1	-5%	21%	3%	?	79µM*
CCC1=[N+](C)CCn2c(C)ccc21	-2%	9%	?	5%	1.8µM*
COc1ccc2[nH]cc(CCNc3ccnc(-c4ccc(C(=O)N(C)C)cc4)n3)c2c1	·	·	·	·	-8%[0.501 µM]
O=C(Nc1ccc([N+](=O)[O-])cc1Cl)c1cc(Cl)ccc1O	-1%	11%	?	-3%	7.9µM*!
CC(=O)NC(c1cccc(F)c1)c1nc(/C=C/c2ccccc2)cs1 (stereo not given)	9%	·	·	·	·
Cc1ccc(-c2noc(-c3nnn(CC(=O)Nc4cccc(C(F)(F)F)c4)c3N)n2)cc1	0%	57%	-9%	-30%	?
Cc1ccc(CN2CCCC2(C)C(=O)NC(C)C)cc1 (stereo not given)	12%	·	·	·	·
CC(C)(Oc1ccc(C2CCCc3ccccc32)cc1)C(=O)O (stereo not given)	14%	·	·	·	-2%[12.7 µM]
COc1cc(OC)c(NC(=O)c2nn(-c3ccc(C)cc3)c(=O)c3c2c2ccccc2n3C)cc1Cl	5%	9%	-16%	·	-5%[59 µM]
Cc1cc(C)[n+](-c2ccc(Oc3ccccc3)c(S(=O)(=O)[O-])c2)[nH]1	·	9%	50µM*	-17%	?
Cc1ccc(-n2c(O)c(C=NC3CCS(=O)(=O)C3)c3ccccc3c2=O)cc1C (stereo not given)	0%	9%	-20%	-30%	6%[59 µM]
Cn1c(=O)c2c(nc(SCC(=O)O)n2Cc2cc3c(cc2Cl)OCO3)n(C)c1=O	-26%	58%	45µM*	?	?
CC1(C)Oc2ccc3ccc(=O)oc3c2-c2cnoc21	4%	16%	?	50µM*	?
C(=C\c1ccccc1)/C=N/Nc1nc(N2CCCCC2)nc(N2CCCCC2)n1	-8%	38%	-8%	-4%[57.1 µM]	36%[0.501 µM]
COc1ccc(C2c3sc(=O)[nH]c3SC3C4CCC(C4)C23)cc1 (stereo not given)	1%	-7%	-30%	?	?
COc1ccc(C(=O)NC(=S)N2CCCc3ccccc32)cc1OC	-2%	-13%	?	?	?
CCOc1ccccc1CNC(=O)c1cc2occc2n1C	4%	?	-35%	45µM*	25µM*
CCOc1ccccc1CNS(=O)(=O)c1cc2c(cc1C)NC(=O)CO2	-4%	44%[57 µM]	-16%	2%	4%[59 µM]
COCC(=O)Oc1c(Sc2ccccc2[N+](=O)[O-])c(C)nn1C(C)(C)C	?	2%	-13%	?	22µM*
Cc1ccc(NC2=CC(=O)C(=O)c3ccccc32)c(C)c1	9%	17%	-14%	?	-2%[2.33 µM]
COc1cc(OC)cc(C2=Nn3c(nnc3-c3ccccc3OC)SC2)c1	·	·	-34%	·	·
COc1cccc(NC(=O)Cn2c(=O)n(-c3ccc(CC(=O)NCC4CCCO4)cc3)c(=O)c3ccccc32)c1 (stereo not given)	-3%	26%	-6%	3%	7%[59 µM]
SMILES	GLS inhibitor	HP1b chromo inh	JMJD2A Tudor inh	BAZ2B block	G9a block
O=C(COc1ccccc1F)N1N=C(c2cccs2)CC1c1ccco1 (stereo not given)	8%	-24%	14µM*	?	50µM*
CCOC(=O)c1[nH]nc(-c2cc(CC)c(O)cc2O)c1-c1cscn1	8%	26%	89µM*	?	·
COc1cccc(Nc2nc(-c3sc(NC(=O)CC(C)C)nc3C)cs2)c1	3%	-4%	?	?	?
COc1ccc(OC)c(CCNC(=O)c2ccc3c(=O)[nH]c4c(C(=O)NC(C)C)sc(=S)n4c3c2)c1	?	?	56µM*	40µM*	·
Cc1cccc(NC(=O)C(c2ccccc2)N2Cc3ccccc3C2=O)c1C (stereo not given)	-2%	54%	-16%	-11%	-2%[59 µM]
CC(O)(c1ccc(Cl)cc1)C(c1ccccc1)c1ccccn1 (stereo not given)	-1%	102%	31%	·	·
O=C(Cc1ccccc1)Nc1cccc([N+](=O)[O-])c1	-1%	65%	-6%	-2%	?
Cn1c(=O)c2[nH]c(N=NNc3ccccc3F)nc2n(C)c1=O	-13%	20µM*	7.9µM*	20µM*	1.8µM*
COc1cc(CNC2CCCCCCC2)cc(Cl)c1OC	1%	19%	-3%	12%	1%
Cc1cc([N+](=O)[O-])cc2c1NC(c1ccccn1)C1CC=CC21 (stereo not given)	3%	-8%	50µM*	-23%	-1%
Cc1ccc(NC(=O)CN(C)C(=O)COc2cccc3cccnc23)cc1	6%	3%	?	50µM*	?
Cc1coc2c(C)c3oc(=O)c(CCC(=O)NCCCn4ccnc4)c(C)c3cc12	-9%	10%	-24%	-37%	9%[12.7 µM]
O=C(NNC(=S)Nc1ccc(C(=O)O)c(O)c1)c1ccncc1	41%	-30%	?	·	·
CN(C)/C=C1\SC(=S)N(c2ccc(Br)cc2)C1=O	-6%	-11%	?	40µM*	45µM*
CN1CCN(C(=O)c2ccc(OCCOc3ccccc3)cc2)CC1	4%	9%	-11%	-4%	-11%
C[n+]1c(-c2ccccc2)cc2c(=Cc3ccc([N+](=O)[O-])cc3)c3ccccc3n21	10µM*	?	45µM*	·	·
C(=N\Nc1ncnc2nc[nH]c12)/c1cccs1	12%	32%	?	50µM*	-27%
O=C(CN1CCCC1)Nc1ccc(F)c(Cl)c1	4%	-21%	22µM*	?	·
Cc1cc(Br)ccc1NC(=O)CSc1c2c(nc3ccccc13)CCC2	8%	31%	-9%	·	0%[59 µM]
CC1(C(=O)NS(=O)(=O)c2cccc(OC(F)F)c2)CCN1C(=O)C1CCCCC1 (stereo not given)	14%	·	·	·	·

Bioassay records as filed in PubChem.
